# Experimental data from PubChem BioAssay (NCATS).
# Inconclusive results are not listed. A call without a number means that no potency is given here. More than one record can exist for a structure, and the calls need not agree. Calls of active or inactive are those of the source. Unless noted, calls come from the whole dose curve; as a rule, active = well fitted inhibition curve with a large enough effect; inconclusive = small, poorly fitted or top-dose-only effect; inactive = flat fitted curve, though single readings scatter.
# Biological target: Thyroid hormone receptor beta (Homo sapiens) (UniProt P10828)
# Sequence (P10828 whole entry, looked up): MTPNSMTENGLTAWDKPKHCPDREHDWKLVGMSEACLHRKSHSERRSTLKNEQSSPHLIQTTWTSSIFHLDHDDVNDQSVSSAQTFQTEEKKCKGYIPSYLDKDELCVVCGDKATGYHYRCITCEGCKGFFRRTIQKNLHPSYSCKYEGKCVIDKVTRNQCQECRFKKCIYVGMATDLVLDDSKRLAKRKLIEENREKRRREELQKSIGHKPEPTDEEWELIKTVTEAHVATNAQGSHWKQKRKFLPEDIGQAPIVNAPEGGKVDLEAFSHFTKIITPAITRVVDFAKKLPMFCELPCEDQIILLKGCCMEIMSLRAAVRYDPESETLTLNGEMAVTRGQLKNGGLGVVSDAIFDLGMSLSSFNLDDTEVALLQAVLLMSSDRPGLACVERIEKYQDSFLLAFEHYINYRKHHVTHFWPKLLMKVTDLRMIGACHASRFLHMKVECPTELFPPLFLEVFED
# Assay: qHTS assay for small molecule antagonists of thyroid hormone receptor beta signaling (AID 588547; active = well fitted inhibition curve with a large enough effect in the signal ratio, with a control signal flat, not every such curve was filed as active; the % refers to the signal ratio;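 note: cells stimulated with 0.4 nM T3 agonist during compound exposure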)
# Conditions: TR-UAS-bla HEK293, beta-lactamase ratio, antagonist mode, 18 h
# Procedure, shortened: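 Inhibition of T3-driven (0.4nM final) beta-lactamase reporter activity was measured over 0.59 nM to 92 uM compound after 18 h at 37 C. The cells were GripTite HEK293 TR-UAS-bla in charcoal/dextran-stripped serum, with CCF4 ratio read-out and IC50 from Hill fits.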
row,SMILES,activity change % (negative = inhibition)
1,O=C(O)c1cc[c]([Hg][Cl])cc1,-18.8% (inactive)
2,NNC(N)=O,-12% (inactive)
3,O=c1[nH]c(=O)n(Cl)c(=O)n1Cl,1.99% (inactive)

# Biological target: Voltage-gated inwardly rectifying potassium channel KCNH2 (Homo sapiens) (UniProt Q12809)
# Sequence (Q12809 whole entry, looked up): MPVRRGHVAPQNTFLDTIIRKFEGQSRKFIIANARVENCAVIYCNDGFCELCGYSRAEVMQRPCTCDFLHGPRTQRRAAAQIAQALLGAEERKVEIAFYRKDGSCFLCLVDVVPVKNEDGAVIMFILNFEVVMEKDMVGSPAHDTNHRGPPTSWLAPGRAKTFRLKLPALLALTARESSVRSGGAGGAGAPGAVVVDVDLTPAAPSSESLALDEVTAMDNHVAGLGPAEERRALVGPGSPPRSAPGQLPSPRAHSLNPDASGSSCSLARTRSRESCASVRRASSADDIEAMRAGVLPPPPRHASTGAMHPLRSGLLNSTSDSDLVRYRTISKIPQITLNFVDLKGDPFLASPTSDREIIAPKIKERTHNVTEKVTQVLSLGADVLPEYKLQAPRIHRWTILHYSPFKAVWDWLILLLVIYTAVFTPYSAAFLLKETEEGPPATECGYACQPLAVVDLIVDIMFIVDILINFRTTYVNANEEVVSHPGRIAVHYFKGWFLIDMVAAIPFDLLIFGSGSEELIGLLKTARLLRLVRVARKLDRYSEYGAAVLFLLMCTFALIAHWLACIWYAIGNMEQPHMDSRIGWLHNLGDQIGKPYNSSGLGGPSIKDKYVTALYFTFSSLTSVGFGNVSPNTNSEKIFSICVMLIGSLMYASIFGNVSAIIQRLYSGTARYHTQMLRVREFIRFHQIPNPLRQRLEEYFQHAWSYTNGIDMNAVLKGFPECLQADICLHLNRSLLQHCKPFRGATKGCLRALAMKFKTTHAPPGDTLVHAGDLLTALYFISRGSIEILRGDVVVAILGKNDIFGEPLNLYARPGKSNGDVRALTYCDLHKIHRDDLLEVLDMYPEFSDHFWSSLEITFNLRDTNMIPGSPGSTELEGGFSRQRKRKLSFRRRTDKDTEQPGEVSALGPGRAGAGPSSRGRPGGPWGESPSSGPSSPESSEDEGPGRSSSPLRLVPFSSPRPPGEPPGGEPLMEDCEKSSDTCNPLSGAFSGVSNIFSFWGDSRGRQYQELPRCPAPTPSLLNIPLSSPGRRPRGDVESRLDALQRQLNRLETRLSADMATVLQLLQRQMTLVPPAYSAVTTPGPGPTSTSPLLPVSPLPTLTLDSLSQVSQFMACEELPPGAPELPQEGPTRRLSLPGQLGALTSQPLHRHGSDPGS
# Assay: qHTS Assay for Small Molecule Inhibitors of the Human hERG Channel Activity (AID 588834);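 note: lower thallium flux fluorescence means stronger hERG block; nearly all actives have a fitted effect of over 50% in size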; note: potency is the fitted concentration of half-maximal effect
# Conditions: U2OS BacMam hERG, FluxOR thallium flux fluorescence; series mostly up to 46.1 µM
# Procedure, shortened: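 Measured: FluxOR fluorescence after thallium stimulation in U2OS cells transduced with hERG by baculovirus. Compounds pre-incubated around 10 min; medium Opti-MEM with 2% FCS. AC50 from Hill equation.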
row,SMILES,Potency
1,CCNCC(O)c1cccc(O)c1 (stereo not given),inactive
2,CNc1ccc(C(=O)CC(O)CCC(C)C2OC(=O)CC(O)CC(=O)CC(O)CC(O)CC(O)CC(O)CC3(O)CC(O)C(C(=O)OC)C(CC(O[C@@H]4O[C@H](C)[C@@H](O)[C@H](N)[C@@H]4O)/C=C/C=C/C=C/C=C/C=C/C=C/C=C/C2C)O3)cc1 (stereo not given in full),inactive
3,O=C(O)c1cc[c]([Hg][Cl])cc1,inactive
4,COc1ccc(OC)c([C@@H](O)[C@H](C)N)c1,inactive
5,C=C[C@H]1CN2CC[C@H]1C[C@@H]2[C@@H](O)c1ccnc2ccccc12,14.1 µM (active)
6,COC(COC(N)=O)C1=C(N2CC2)C(=O)C(C)=C(N2CC2)C1=O (stereo not given),inactive
7,C[C@@H](CO)NC(=O)[C@@H]1C=C2c3cccc4[nH]cc(c34)C[C@H]2N(C)C1,inactive
8,NCC[C@H](O)C(=O)N[C@@H]1C[C@H](N)[C@@H](O[C@H]2O[C@H](CN)[C@@H](O)[C@H](O)[C@H]2N)[C@H](O[C@@H]2O[C@H](CO)[C@@H](O)[C@H]2O)[C@H]1O,inactive
9,C[C@@H](Cc1ccccc1)N(C)C,inactive
10,C[N+]1(C)CCC(OC(=O)C(c2ccccc2)c2ccccc2)CC1,inactive
11,CCN(CC)C(=O)N[C@H]1C[C@@H]2c3cccc4[nH]cc(c34)C[C@H]2N(C)C1,inactive
12,NNC(N)=O,inactive
13,N#CC(C#N)=Cc1cc(O)c(O)c(O)c1,inactive
14,CC(C)CCC(=O)O[C@H]1CC[C@H]2[C@@H]3CCC4=CC(=O)CC[C@]4(C)[C@H]3CC[C@]12C,25.1 µM (active)
15,[H+].[H+].[Hg+2].[O-]B([O-])[O-].[c-]1ccccc1,10 µM (active)
16,CC(=O)OCC(=O)[C@H]1CC[C@H]2[C@@H]3CC[C@H]4C[C@H](O)CC[C@]4(C)[C@H]3C(=O)C[C@]12C,inactive

row,SMILES,Potency
1,CCN(CC)CCO[C@H]1CC[C@@]2(C)C(=CC[C@@H]3[C@@H]2CC[C@]2(C)C(=O)CC[C@@H]32)C1,inactive
2,Oc1ccc2c3c1O[C@H]1[C@@H](O)CC[C@@]4(O)[C@@H](C2)N(CC2CCC2)CC[C@]314,inactive
3,C[N+]1(C)[C@@H]2CC(OC(=O)[C@H](CO)c3ccccc3)C[C@H]1[C@H]1O[C@@H]12 (stereo not given in full),inactive
4,CC(=O)[C@H]1CC[C@H]2[C@@H]3CC[C@@H]4C[C@H](O)CC[C@]4(C)[C@H]3CC[C@]12C,inactive
5,CN(C)CCCCCCN(C)C (tested in a mixture with another compound),inactive
6,Cc1cccc(C(C)c2cnc[nH]2)c1C (stereo not given),inactive
7,C[C@]12CC[C@H](O)C[C@H]1CC[C@@H]1[C@@H]2CC[C@]2(C)[C@@H](c3ccc(=O)oc3)C[C@H]3O[C@]132,inactive
8,CO[C@H]1[C@@H](O)C[C@H](O[C@H]2[C@@H](O)C[C@H](O[C@H]3[C@@H](O)C[C@H](O[C@H]4CC[C@@]5(C)[C@H](CC[C@@H]6[C@@H]5C[C@@H](O)[C@]5(C)[C@@H](C7=CC(=O)OC7)CC[C@]65O)C4)O[C@@H]3C)O[C@@H]2C)O[C@@H]1C,inactive
9,[2H]C([2H])([2H])[C@H](N)Cc1ccccc1,inactive
10,C[C@]12CC[C@H]3[C@@H](CCC4=C(O)C(=O)CC[C@@H]43)[C@@H]1CC[C@@H]2OC(=O)CCC1CCCC1,inactive
11,C[C@H]1CC[C@]2(NC1)O[C@H]1C[C@H]3[C@@H]4CC[C@H]5C[C@@H](O)CC[C@]5(C)[C@H]4CC[C@]3(C)[C@H]1[C@@H]2C,inactive
12,CN(C)[C@@H]1C(=O)C(C(N)=O)=C(O)[C@@]2(O)C(=O)C3=C(O)c4c(O)ccc(Cl)c4[C@@](C)(O)[C@H]3C[C@@H]12,inactive
13,C[C@]12CC[C@H]3[C@@H](CC[C@@]45O[C@@H]4C(O)=C(C#N)C[C@]35C)[C@@H]1CC[C@@H]2O,inactive
14,Cc1cc(C)cc(C(=O)OC2C[C@H]3CC[C@@H](C2)N3C)c1 (stereo not given in full),3.98 µM (active)
15,CCCCC[C@@H](O)C1C(=O)OC(C)[C@H](O)/C=C/C=C/C=C/C=C/C=C(\C)C(O)C(O)C(O)C[C@H](O)C[C@H](O)C[C@H](O)C[C@H](O)C[C@@H]1O (stereo not given in full),inactive
16,O=C1C[C@@H]2OCC=C3CN4CC[C@]56c7ccccc7N1[C@H]5[C@H]2[C@H]3C[C@H]46 (tested in a mixture with another compound),25.1 µM (active) and inactive
